Results: PubChem BioAssay (Tox21)
Values joined by “and” are separate entries in the source; they are usually repeats but may differ in a detail not shown here. Equal values may be shown once. Results filed as inconclusive are left out. Active and inactive are the calls of the source. Unless noted, calls follow the shape of the dose curve; as a rule, active = well fitted curve in the direction sought with a large enough effect in the repeat runs; inconclusive = weak or mixed curves; inactive = no such curve, though single readings can be large; an effect the other way counts as inactive or inconclusive.

Tests used:
[1] = qHTS assay to identify aromatase inhibitors - cell viability counter screen (AID 743084);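 also: cells stimulated with testosterone during compound exposure; nearly all actives have a fitted effect of over 55% in size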; also: potency is read from the fitted curve at half-maximal effect
[2] = target: Aryl hydrocarbon receptor (Homo sapiens) (UniProt P35869); test: qHTS assay to identify small molecule that activate the aryl hydrocarbon receptor (AhR) signaling pathway (AID 743085); also: nearly all actives have a fitted effect of over 15% in size; also: potency is read from the fitted curve at half-maximal effect;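 as to activation: HG2L7.5c1 human HepG2 liver cells with stably integrated DRE-driven firefly reporter; series mostly up to about 70 µM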
Chain of Aryl hydrocarbon receptor (Homo sapiens) (P35869 whole entry, looked up): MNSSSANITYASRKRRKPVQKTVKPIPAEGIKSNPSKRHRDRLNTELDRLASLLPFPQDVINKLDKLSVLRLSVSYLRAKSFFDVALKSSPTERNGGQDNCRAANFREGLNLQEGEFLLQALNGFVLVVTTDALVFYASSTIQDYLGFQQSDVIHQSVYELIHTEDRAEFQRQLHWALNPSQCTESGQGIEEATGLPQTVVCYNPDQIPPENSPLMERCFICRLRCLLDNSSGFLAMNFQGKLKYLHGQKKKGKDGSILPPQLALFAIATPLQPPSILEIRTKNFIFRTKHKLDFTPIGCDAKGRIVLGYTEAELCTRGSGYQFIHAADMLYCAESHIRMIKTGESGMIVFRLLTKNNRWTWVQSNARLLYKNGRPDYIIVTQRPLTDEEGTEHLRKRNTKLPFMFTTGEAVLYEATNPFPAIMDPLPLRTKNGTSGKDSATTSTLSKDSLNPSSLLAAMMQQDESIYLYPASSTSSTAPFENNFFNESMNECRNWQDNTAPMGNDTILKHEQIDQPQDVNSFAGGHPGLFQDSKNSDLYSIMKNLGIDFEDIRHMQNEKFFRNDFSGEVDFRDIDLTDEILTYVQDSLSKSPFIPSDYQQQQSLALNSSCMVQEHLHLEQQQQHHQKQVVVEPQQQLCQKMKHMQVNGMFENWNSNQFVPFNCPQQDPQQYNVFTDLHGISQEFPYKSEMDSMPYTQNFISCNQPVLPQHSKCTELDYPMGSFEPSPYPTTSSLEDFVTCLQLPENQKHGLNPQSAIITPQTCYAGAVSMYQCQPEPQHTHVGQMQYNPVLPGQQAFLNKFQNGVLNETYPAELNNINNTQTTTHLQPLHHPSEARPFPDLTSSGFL
Method in brief: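 Luminescence read-out: ONE-Glo reagent, 30 min at room temperature, in HG2L7.5c1 HepG2 reporter cells treated 24 h at 37C. Viability was measured beforehand by CellTiter-Fluor fluorescence after 30 min at 37C.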

[3] = qHTS assay to identify small molecule that activate the aryl hydrocarbon receptor (AhR) signaling pathway - cell viability counter screen (AID 743086); also: nearly all actives have a fitted effect of over 45% in size; also: potency is read from the fitted curve at half-maximal effect;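 as to viability change, negative = cytotoxic: HepG2 liver cells carrying the AhR DRE luciferase reporter; series mostly up to about 70 µM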
Method in brief: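 HepG2-AhR-luc (HG2L7.5c1) cells, 4000/well, were preincubated 5 h at 37C, exposed to compound in qHTS format for 24 hr at 37C, then given CellTiter-Fluor for 30 min; viability was read as fluorescence in the reporter wells.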

[4] = target: Peroxisome proliferator-activated receptor gamma (Homo sapiens) (UniProt P37231); test: qHTS assay to identify small molecule agonists of the peroxisome proliferator-activated receptor gamma (PPARg) signaling pathway (AID 743094; active = well fitted activation curve with a large enough effect in the signal ratio in the repeat runs, not every such curve was filed as active; the % refers to the signal ratio)
Chain of Peroxisome proliferator-activated receptor gamma (Homo sapiens) (P37231 whole entry, looked up): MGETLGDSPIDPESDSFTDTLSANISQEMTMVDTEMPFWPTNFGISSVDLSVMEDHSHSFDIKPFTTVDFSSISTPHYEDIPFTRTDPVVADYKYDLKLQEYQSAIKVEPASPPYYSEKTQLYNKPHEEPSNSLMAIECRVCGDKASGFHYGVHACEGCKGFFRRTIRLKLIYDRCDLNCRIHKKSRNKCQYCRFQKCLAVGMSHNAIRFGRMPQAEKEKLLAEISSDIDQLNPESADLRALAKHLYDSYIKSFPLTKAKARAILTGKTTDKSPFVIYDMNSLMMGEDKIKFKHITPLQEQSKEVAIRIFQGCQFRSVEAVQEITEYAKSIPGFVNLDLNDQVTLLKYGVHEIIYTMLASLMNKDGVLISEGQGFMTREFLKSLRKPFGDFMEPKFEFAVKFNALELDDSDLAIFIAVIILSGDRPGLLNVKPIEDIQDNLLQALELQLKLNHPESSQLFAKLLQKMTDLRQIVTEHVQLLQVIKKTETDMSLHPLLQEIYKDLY
Method in brief: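 Compounds dissolved in DMSO were added to PPARg UAS-bla HEK293H cells for 17 h at 37C, and reporter expression was quantified by fluorescence intensity after 1 h with LiveBLAzer B/G FRET substrate.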

[5] = qHTS assay to identify small molecule antagonists of the peroxisome proliferator-activated receptor gamma (PPARg) signaling pathway - cell viability counter screen (AID 743194); conditions: Potency: co-treated with 50 nM rosiglitazone unless noted; also: nearly all actives have a fitted effect of over 55% in size; also: potency is read from the fitted curve at half-maximal effect
Method in brief: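 PPARg-UAS-bla HEK293H cells were plated, rested 5 h at 37 C, then treated with compounds plus rosiglitazone (50 nM final) for 17 h at 37 C; viability was then read by CellTiter-Glo luminescence after 30 min at room temperature.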

[6] = qHTS assay for small molecule agonists of the antioxidant response element (ARE) signaling pathway (AID 743202; active = well fitted activation curve with a large enough effect in the signal ratio in the repeat runs, not every such curve was filed as active; the % refers to the signal ratio; also: potency is read from the fitted curve at half-maximal effect)
Method in brief: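 Compounds delivered in DMSO to ARE-bla HepG2 cells (2,000 cells/well, pre-incubated 5 h) and left 16 h at 37 C. LiveBLAzer B/G FRET substrate then added for 2 h at RT before fluorescence reading.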

[7] = qHTS assay for small molecule activators of the heat shock response signaling pathway - cell viability counter screen (AID 743209); also: nearly all actives have a fitted effect of over 50% in size; also: potency is read from the fitted curve at half-maximal effect
Method in brief: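 Readout: CellTiter-Glo luminescence, 30 min at room temperature. System: HSE-bla HeLa cells, 1500/well, plated overnight. Treatment: compounds in DMSO, 5 h at 37 C.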

[8] = qHTS assay for small molecule activators of the heat shock response signaling pathway (AID 743210; active = well fitted activation curve with a large enough effect in the signal ratio in the repeat runs, with a control signal flat, not every such curve was filed as active; the % refers to the signal ratio;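 also: HeLa cells with beta-lactamase reporter driven by heat shock elements; series mostly up to about 63 µM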)
Method in brief: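 Reporter gene assay: HeLa cells stably bearing an HSE-bla construct, compound treatment 5 h at 37 C, LiveBLAzer substrate 2.5 h at RT, fluorescence intensity.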

[9] = qHTS assay to identify small molecule agonists of the peroxisome proliferator-activated receptor delta (PPARd) signaling pathway - cell viability counter screen (AID 743211); also: nearly all actives have a fitted effect of over 55% in size; also: potency is read from the fitted curve at half-maximal effect
Method in brief: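 Read-out: CellTiter-Glo luminescence, 30 min RT, measured in the same wells as the beta-lactamase reporter. Cells: GeneBLAzer PPAR delta UAS-bla HEK293H, 3000 cells/well, compound exposure 17 h at 37C.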

[10] = target: Peroxisome proliferator-activated receptor delta (Homo sapiens) (UniProt Q03181); test: qHTS assay to identify small molecule agonists of the peroxisome proliferator-activated receptor delta (PPARd) signaling pathway (AID 743212; calls by dose curve)
Chain of Peroxisome proliferator-activated receptor delta (Homo sapiens) (Q03181 whole entry, looked up): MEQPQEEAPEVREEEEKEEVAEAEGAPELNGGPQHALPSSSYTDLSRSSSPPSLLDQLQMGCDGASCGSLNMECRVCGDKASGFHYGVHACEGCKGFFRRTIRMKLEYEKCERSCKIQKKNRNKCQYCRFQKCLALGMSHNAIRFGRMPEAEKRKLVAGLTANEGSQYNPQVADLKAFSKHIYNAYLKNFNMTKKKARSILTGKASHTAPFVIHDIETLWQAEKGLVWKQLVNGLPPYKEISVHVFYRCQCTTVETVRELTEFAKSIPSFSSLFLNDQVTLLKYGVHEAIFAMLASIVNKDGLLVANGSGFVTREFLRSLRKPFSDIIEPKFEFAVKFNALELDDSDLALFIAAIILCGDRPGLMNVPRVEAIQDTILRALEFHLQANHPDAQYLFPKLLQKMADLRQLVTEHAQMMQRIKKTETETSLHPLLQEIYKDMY
Method in brief: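 A PPARd-bla HEK293H line with beta-lactamase under an Upstream Activator Sequence is treated with compounds at 37 C. Substrate loading for 2 h at room temperature precedes the fluorescence measurement.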

[11] = target: Peroxisome proliferator-activated receptor delta (Homo sapiens) (UniProt Q03181); test: qHTS assay to identify small molecule antagonists of the peroxisome proliferator-activated receptor delta (PPARd) signaling pathway (AID 743215; active = well fitted inhibition curve with a large enough effect in the signal ratio in the repeat runs, not every such curve was filed as active; the % refers to the signal ratio;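 also: cells stimulated with agonist L165041 at 300 nM final during compound exposure; series mostly up to about 62 µM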)
Method in brief: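 HEK293H UAS-bla, PPARd; agonist L165041 300 nM final with cpd in DMSO; 37 C 17 h; FRET substrate, RT 2 h; fluorescence intensity.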

[12] = qHTS assay to identify small molecule agonists of the farnesoid-X-receptor (FXR) signaling pathway - cell viability counter screen (AID 743218); also: nearly all actives have a fitted effect of over 45% in size; also: potency is read from the fitted curve at half-maximal effect
Method in brief: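 Parallel cytotoxicity test: compound-treated (16 h, 37 C) HEK 293T FXR-bla reporter cells were lysed with CellTiter-Glo and luminescence recorded.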

[13] = qHTS assay to identify small molecule antagonists of the farnesoid-X-receptor (FXR) signaling pathway - cell viability counter screen (AID 743221; active = well fitted cell-killing curve with a large enough effect in the repeat runs, not every such curve was filed as active; also: nearly all actives have a fitted effect of over 50% in size; also: potency is read from the fitted curve at half-maximal effect)
Method in brief: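 HEK 293T FXR-bla cells, 5 h pre-incubation; compound + CDCA 50 uM final, 16 h, 37 C; beta-lactamase FRET read first, then CellTiter-Glo luminescence, 30 min RT.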

[14] = target: Vitamin D3 receptor (Homo sapiens) (UniProt P11473); test: qHTS assay to identify small molecule antagonists of the vitamin D receptor (VDR) signaling pathway (AID 743223; active = well fitted inhibition curve with a large enough effect in the signal ratio in the repeat runs, not every such curve was filed as active; the % refers to the signal ratio)
Chain of Vitamin D3 receptor (Homo sapiens) (P11473 whole entry, looked up): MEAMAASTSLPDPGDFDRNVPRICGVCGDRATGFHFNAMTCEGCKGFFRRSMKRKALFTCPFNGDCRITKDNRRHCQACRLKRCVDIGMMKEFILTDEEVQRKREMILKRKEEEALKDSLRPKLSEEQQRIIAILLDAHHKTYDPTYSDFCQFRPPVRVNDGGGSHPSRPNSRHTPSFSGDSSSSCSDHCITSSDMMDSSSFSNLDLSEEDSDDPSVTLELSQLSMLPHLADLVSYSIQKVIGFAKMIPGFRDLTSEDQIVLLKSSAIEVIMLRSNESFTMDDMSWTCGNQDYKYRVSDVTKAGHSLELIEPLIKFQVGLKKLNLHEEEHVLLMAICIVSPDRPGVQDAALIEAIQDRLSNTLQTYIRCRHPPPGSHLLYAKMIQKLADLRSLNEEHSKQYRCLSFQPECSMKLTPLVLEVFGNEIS
Method in brief: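 Beta-lactamase reporter read-out: FRET substrate fluorescence after 2 h at room temperature, following 16 h exposure of VDR-bla cells to test compound plus 3 nM (final) 1alpha,25-dihydroxyvitamin D3 agonist at 37C.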

[15] = qHTS assay for small molecule agonists of the antioxidant response element (ARE) signaling pathway - cell viability counter screen (AID 743203; calls by dose curve; also: nearly all actives have a fitted effect of over 55% in size; also: potency is read from the fitted curve at half-maximal effect)
Method in brief: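 Following 16 hrs of compound treatment at 37C, HepG2 cells with an ARE-controlled beta-lactamase gene were lysed with CellTiter-Glo. Luminescence was read after 30 min at room temperature.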

[16] = target: Vitamin D3 receptor (Homo sapiens) (UniProt P11473); test: qHTS assay to identify small molecule agonists of the vitamin D receptor (VDR) signaling pathway (AID 743222; calls by dose curve)
Method in brief: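 In VDR-bla cells, compound-induced beta-lactamase expression is quantified by FRET substrate fluorescence. Treatment lasts 16 h at 37C; substrate develops 2 h at room temperature.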

[17] = qHTS assay to identify small molecule antagonists of the peroxisome proliferator-activated receptor delta (PPARd) signaling pathway - cell viability counter screen (AID 743213); also: nearly all actives have a fitted effect of over 50% in size; also: potency is read from the fitted curve at half-maximal effect
Method in brief: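 HEK293H cells with the PPARd UAS-bla reporter, co-treated 17 h at 37 C with compounds and L165041 (300 nM final), were lysed with CellTiter-Glo. Luminescence indicated viable cell content.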

[18] = target: Peroxisome proliferator-activated receptor gamma (Homo sapiens) (UniProt P37231); test: qHTS assay to identify small molecule antagonists of the peroxisome proliferator-activated receptor gamma (PPARg) signaling pathway (AID 743191; calls by dose curve; also: nearly all actives have a fitted effect of over 30% in size; also: potency is read from the fitted curve at half-maximal effect)
Method in brief: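 GeneBLAzer PPARg UAS-bla HEK293H cells carrying a UAS-driven beta-lactamase reporter were plated at 3000 cells/well, preincubated 5 h at 37C, then given compound for 17 h at 37C; LiveBLAzer B/G FRET substrate was read after 1 h at room temperature.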

[19] = target: Bile acid receptor (Homo sapiens) (UniProt Q96RI1); test: qHTS assay to identify small molecule antagonists of the farnesoid-X-receptor (FXR) signaling pathway (AID 743217; active = well fitted inhibition curve with a large enough effect in the signal ratio in the repeat runs, not every such curve was filed as active; the % refers to the signal ratio)
Chain of Bile acid receptor (Homo sapiens) (Q96RI1 whole entry, looked up): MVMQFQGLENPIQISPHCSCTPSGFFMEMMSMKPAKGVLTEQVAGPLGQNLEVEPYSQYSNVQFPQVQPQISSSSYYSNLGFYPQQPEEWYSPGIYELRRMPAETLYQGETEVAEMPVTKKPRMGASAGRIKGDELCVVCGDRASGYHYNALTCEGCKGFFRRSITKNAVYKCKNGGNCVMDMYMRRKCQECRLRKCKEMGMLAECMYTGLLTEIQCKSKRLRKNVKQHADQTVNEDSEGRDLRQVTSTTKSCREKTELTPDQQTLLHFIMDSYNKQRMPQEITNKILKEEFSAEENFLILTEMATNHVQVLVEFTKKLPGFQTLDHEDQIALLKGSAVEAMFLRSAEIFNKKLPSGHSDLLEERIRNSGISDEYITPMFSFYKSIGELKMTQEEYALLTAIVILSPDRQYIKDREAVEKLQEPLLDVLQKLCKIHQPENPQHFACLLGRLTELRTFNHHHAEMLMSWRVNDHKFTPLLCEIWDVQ
Method in brief: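 GeneBLAzer FXR-UAS-bla HEK 293T, CDCA-stimulated (50 uM final). Compound treatment 16 h, 37 °C. Detection: beta-lactamase cleavage of B/G FRET substrate, fluorescence.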

[20] = target: Bile acid receptor (Homo sapiens) (UniProt Q96RI1); test: qHTS assay to identify small molecule agonists of the farnesoid-X-receptor (FXR) signaling pathway (AID 743220; active = well fitted activation curve with a large enough effect in the signal ratio in the repeat runs, not every such curve was filed as active; the % refers to the signal ratio)
Method in brief: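 Beta-lactamase reporter under UAS control in GeneBLAzer FXR HEK 293T cells (5000/well) measured with LiveBLAzer FRET substrate after 2 h at room temperature. Compound exposure lasted 16 h at 37C.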
% is scaled to controls: 0 for no effect and ±100 for the full control effect.

COc1c2c(cc3c1OCO3)CCN(C)C2
inactive: Potency [1] | Potency [2] | Potency [3] | Potency [4] | Potency [5] | Potency [6] | Potency [7] | Potency [8] | Potency [9] | Potency [10] | Potency [11] | Potency [12] | Potency [13] | Potency [14]

CCCCC/C=C\C/C=C\C/C=C\C/C=C\CCCC(=O)NCC(=O)O
active: Potency [12] 29.8 µM
inactive: activity change, negative = cytotoxicity [1] -2.83% [at 8.47 µM] | activation [2] -2.57% [at 8.47 µM] | viability change, negative = cytotoxic [3] 8.28% [at 8.47 µM] | activation [4] -0.604% [at 7.08 µM] | Potency [5] | Potency [15] | Potency [16]

O=S1OCC2C(CO1)C1(Cl)C(Cl)=C(Cl)C2(Cl)C1(Cl)Cl (configuration not stated)
active: Potency [1] 48.6 µM | Potency [5] 55 µM and 24.5 µM | Potency [15] 54.4 µM | Potency [7] 24.5 µM | Potency [9] 24.5 µM | Potency [17] 54.9 µM | Potency [12] 38.9 µM
inactive: Potency [2] | Potency [3] | Potency [4] | Potency [16]

Cc1cccc(Cc2cnc[nH]2)c1C
inactive: Potency [1] | Potency [3] | Potency [4] | Potency [18] | Potency [5] | Potency [15] | Potency [7] | Potency [9] | Potency [11] | Potency [12] | Potency [13] | Potency [14]
active: Potency [2] 13.3 µM

C[N+]1(C)[C@@H]2CC[C@H]1CC(OC(=O)C(CO)c1ccccc1)C2 (some centres not stated)
inactive: Potency [1] | Potency [2] | Potency [3] | Potency [4] | Potency [5] | Potency [15] | Potency [7] | Potency [8] | Potency [9] | Potency [17] | Potency [11] | Potency [12] | Potency [13]

CC(C)=CC1C(C(=O)OC(C#N)c2cccc(Oc3ccccc3)c2)C1(C)C (configuration not stated)
inactive: Potency [1] | Potency [2] | Potency [3] | Potency [4] | Potency [18] | Potency [5] | Potency [6] | Potency [15] | Potency [7] | Potency [17] | Potency [11] | Potency [19] | Potency [12] | Potency [13]

COP(=O)(OC)Oc1ccc([N+](=O)[O-])cc1
inactive: Potency [1] | Potency [2] | Potency [3] | Potency [15] | Potency [7] | Potency [9] | Potency [12] | Potency [13] | Potency [16]
active: Potency [18] 17.4 µM

CN=C=O
inactive: Potency [1] | Potency [2] | Potency [3] | Potency [5] | Potency [6] | Potency [15] | Potency [7] | Potency [9] | Potency [17] | Potency [11] | Potency [12] | Potency [13]

O=C(N[C@@H]1N=C(c2ccccc2F)c2cccc3c2N(CC3)C1=O)c1cc2ccccc2[nH]1
active: Potency [2] 0.0668 µM
inactive: Potency [1] | Potency [3] | Potency [5] | Potency [15] | Potency [7] | Potency [9] | Potency [10] | Potency [12] | Potency [13] | Potency [16] | Potency [14]

CSC(C)(C)/C=N/O
inactive: Potency [1] | Potency [2] | Potency [3] | Potency [5] | Potency [15] | Potency [7] | Potency [9] | Potency [10] | Potency [17] | Potency [11] | Potency [12] | Potency [13] | Potency [16] | Potency [14]

Cc1ccn2nc(S(=O)(=O)Nc3c(F)cccc3F)nc2n1
inactive: Potency [1] | Potency [2] | Potency [3] | Potency [18] | Potency [5] | Potency [6] | Potency [15] | Potency [7] | Potency [8] | Potency [9] | Potency [10] | Potency [17] | Potency [11] | Potency [19] | Potency [12] | Potency [20] | Potency [13] | Potency [16] | Potency [14]

CCc1cccc(C)c1N(C(=O)CCl)[C@@H](C)COC
active: Potency [6] 9.69 µM
inactive: Potency [1] | Potency [2] | Potency [3] | Potency [5] | Potency [15] | Potency [7] | Potency [8] | Potency [9] | Potency [17] | Potency [12] | Potency [13]

C#CCO
inactive: Potency [1] | Potency [2] | Potency [3] | Potency [18] | Potency [5] | Potency [6] | Potency [15] | Potency [7] | Potency [8] | Potency [9] | Potency [10] | Potency [17] | Potency [11] | Potency [12] | Potency [13] | Potency [16] | Potency [14]

O=[N+]([O-])c1cc(C(F)(F)F)c(Cl)c([N+](=O)[O-])c1Nc1ncc(C(F)(F)F)cc1Cl
active: Potency [1] 21.7 µM | Potency [2] 77 µM | Potency [3] 13.7 µM | Potency [5] 1.1 µM | Potency [15] 7.7 µM | Potency [7] 6.16 µM | Potency [9] 8.71 µM | Potency [17] 6.16 µM | Potency [12] 15.5 µM | Potency [13] 21.9 µM

CCC1(CC)C(=O)N=C(O)NC1=O
inactive: Potency [1] | Potency [2] | Potency [3] | Potency [18] | Potency [5] | Potency [15] | Potency [7] | Potency [8] | Potency [9] | Potency [10] | Potency [17] | Potency [11] | Potency [12] | Potency [13] | Potency [16] | Potency [14]

COC(=O)c1ccccc1S(=O)(=O)NC(=O)Nc1nc(C)nc(OC)n1
inactive: Potency [1] | Potency [2] | Potency [3] | Potency [5] | Potency [6] | Potency [15] | Potency [7] | Potency [8] | Potency [10] | Potency [17] | Potency [11] | Potency [19] | Potency [12] | Potency [13] | Potency [16]

CCOP(=S)(OCC)SC(CCl)N1C(=O)c2ccccc2C1=O (configuration not stated)
inactive: Potency [1] | Potency [2] | Potency [3] | Potency [5] | Potency [7] | Potency [9] | Potency [10] | Potency [13] | Potency [16]
active: Potency [6] 9.69 µM

CCCCc1ccccc1
inactive: Potency [1] | Potency [2] | Potency [3] | Potency [4] | Potency [15] | Potency [7] | Potency [9] | Potency [10] | Potency [11] | Potency [12] | Potency [13] | Potency [14]
